Data from PubChem BioAssay.
Values without a mark were called inactive. Activity calls are given as the source filed them. No stated cut-off is given here; in the data, active means fold change permeability below about 0.7 or above about 1.3; inactive means in between.

experiment: modulators of brain endothelial barrier permeability, primary screen, cell-based, FITC-avidin fluorescence, HTS (AID 1963498); settings: actives lie on both sides; further: test concentration not given here

| SMILES | fold change permeability |
| --- | --- |
| CNCCC(Oc1ccccc1C)c1ccccc1 (stereo not given) | 0.7 (active) |
| Oc1cc(O)c2c(c1)O[C@H](c1ccc(O)c(O)c1)[C@@H](O)C2 | 0.8 |
| CN[C@H](CC(=O)O)C(=O)O | 0.8 |
| N[C@@H](Cc1c[nH]c2ccc(O)cc12)C(=O)O | 1 |
| CCN(CC)CCOC(=O)c1cc(Cl)c(N)cc1OC | 1.1 |
| C=CCN1CCc2cc(O)c(O)cc2C(c2ccccc2)C1 (stereo not given) | 0.7 (active) |
| CC1CCc2nc(N)c(C#N)c(-c3cccnc3)c2C1 (stereo not given) | 1 |
| O=C(CCCN1CCC(O)(c2ccc(Cl)cc2)CC1)c1ccc(F)cc1 | 1.2 |
| CC(C)[C@H]1C(=O)N[C@@H](CCCN=C(N)N)C(=O)NCC(=O)N[C@@H](CC(=O)O)C(=O)N[C@H](Cc2ccccc2)C(=O)N1C | 1.2 |
| COc1cccc2c(NCc3ccccc3)nc(-n3c(N)nc4ccccc43)nc12 | 0.9 |
| CCN(CC)C(=S)SSC(=S)N(CC)CC | 1.7 (active) |
| CN(C)C/C=C(/c1ccc(Br)cc1)c1cccnc1 | 1.7 (active) |
| CN1CCN(C2=Nc3ccccc3Cc3ccccc32)CC1 | 1.2 |
| O=C(OCCN1CCOCC1)C1(c2ccccc2)CCCCC1 | 1 |
| CNC[C@H](O)c1ccc(O)c(O)c1 | 0.8 |
| CC(C)NNC(=O)c1ccncc1 | 0.6 (active) |
| N[C@@H](COP(=O)(O)O)C(=O)O | 1 |
| O=c1[nH]c2ccccc2c2ccccc12 | 1 |
| CC(C)C(=O)c1c(C(C)C)nn2ccccc12 | 1.3 (active) |
| NC(=O)CC[C@H](N)C(=O)O | 0.8 |
